This passage reports growth results from PubChem BioAssay (NCI).

About 83,000 compounds went through this panel and 20% of them were active in at least one assay; those are over-represented in the sample as a whole.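 Assay: single dose, 48 h. Readout: percent growth (0 = no net growth; negative = cell death). Active: <10.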 A number with no mark means an inactive call. The source made the active and inactive calls.

Some test systems named below: T-47D breast; BT-549 breast; MDA-MB-435 melanoma; SW-620 colon; HCT-116 colon; HCC-2998 colon; KM12 colon; MCF7 breast.
Common to all, as to test: NCI-60 one-dose screen, 48 h (100 = growth as untreated, 0 = no growth, -100 = all killed)
Common to all, as to conditions: 10 µM unless noted

Take `CCC(C(=O)[C@@H](C)[C@@H](O)[C@H](C)[C@@H]1O[C@@H]([C@@H](CC)C(=O)ONC(=O)c2ccccc2)CC[C@@H]1C)[C@H]1O[C@]2(C=CC(=O)[C@]3(CC[C@@](C)([C@H]4CC[C@](O)(CC)[C@H](C)O4)O3)O2)[C@H](C)C[C@@H]1C` (stereo not given in full): the growth with T-47D breast is 21.4%; in the assay on BT-549 breast, 6.21% (active); with MDA-MB-435 melanoma it was 20.8%; in the assay on SW-620 colon, 19.7%; with HCT-116 colon it was -36.9% (active); in the assay on HCC-2998 colon it was 20.7%. Further, the growth in the assay with KM12 colon was 16.2%.
On to `O=C(Nc1nc2cc(C(=O)N3CCN(C(c4ccccc4)c4ccccc4)CC3)ccc2o1)c1ccc(NC2CCCCC2)c([N+](=O)[O-])c1`, for which the growth with T-47D breast was 44.3%; with BT-549 breast it was 83.4%; with MDA-MB-435 melanoma it was 64.9%; in the assay with SW-620 colon, 44.3%; in the assay on HCT-116 colon, 40.9%; with HCC-2998 colon it was 62.2%. Besides, the growth with KM12 colon was 51.4%.
In the case of `Cc1cc(N2CCN(CC(=O)Nc3ccc4c(ccn4C)c3)CC2)nc(N2CCCCCC2)n1`, the growth in the assay on T-47D breast is 65.4%; with BT-549 breast, 89.7%; in the assay on MDA-MB-435 melanoma, 95.2%; in the assay with SW-620 colon it was 93.6%; with HCT-116 colon, 85.6%; in the assay on HCC-2998 colon, 127%. Besides, the growth in the assay on KM12 colon was 93.1%.
With `CCN1CCN(C(=O)[C@]23CCC(C)(C)C[C@@H]2C2=CC[C@@H]4[C@@]5(C)CCC(=O)C(C)(C)[C@@H]5CC[C@@]4(C)[C@]2(C)CC3)CC1`, the growth in the assay with T-47D breast is 56.4%; with BT-549 breast, 58.6%; in the assay with MDA-MB-435 melanoma it was 33.9%; in the assay on SW-620 colon, 31.8%; with HCT-116 colon, 19.1%; with HCC-2998 colon, 62.8%. For the same molecule, in the assay on KM12 colon, the growth is 41.2%.
For the molecule `O=C1C(Cl)=C(Nc2ccc(S(=O)(=O)N3CCOCC3)cc2)C(=O)c2ccccc21`, the growth in the assay on T-47D breast was 69.8%; in the assay on BT-549 breast it was 45.9%; in the assay on MDA-MB-435 melanoma, 88.1%; with SW-620 colon, 32.5%; with HCT-116 colon, 4.7% (active); in the assay with HCC-2998 colon, 106%. Further, the growth in the assay with KM12 colon was 64.5%.
For the molecule `O=C(Nc1ccccc1O)c1ccc(CNC(=O)c2sccc2Nc2ccnc(C(F)(F)F)c2)cc1`, the growth was 40.1% in the assay on T-47D breast; 59.5% in the assay on BT-549 breast; 39.3% with MDA-MB-435 melanoma; 41.9% with SW-620 colon; 26.3% in the assay with HCT-116 colon; 65.4% in the assay on HCC-2998 colon. Moreover, the growth in the assay on KM12 colon was 60.9%.
Take `O=C(NCc1ccc(Cl)cc1Cl)C1CCC(=O)N1c1cccs1` (stereo not given): the growth in the assay with T-47D breast was 75.8%; in the assay with BT-549 breast, 86%; in the assay with MDA-MB-435 melanoma, 97.2%; with SW-620 colon, 106%; in the assay on HCT-116 colon, 79%; with HCC-2998 colon it was 93.4%. Further, the growth in the assay with KM12 colon was 101%.
As to `COc1cccc(CNc2ccc3ncnc(Nc4ccc(F)c(Cl)c4)c3c2)c1`, the growth in the assay on T-47D breast was 51.3%; in the assay on BT-549 breast, 86.8%; in the assay with MDA-MB-435 melanoma it was 78.3%; with SW-620 colon, 76.6%; in the assay on HCT-116 colon, 64.9%; in the assay with HCC-2998 colon it was 86.4%. For the same molecule, in the assay with KM12 colon, the growth is 76.6%.
In the case of `COc1ccc(Nc2nnc(-c3ccc(OC)c(OC)c3)o2)cc1`, the growth in the assay with T-47D breast is 79.1%; with BT-549 breast it was 61.8%; in the assay with MDA-MB-435 melanoma, 109%; with SW-620 colon it was 97.7%; in the assay with MCF7 breast it was 90.9%; with HCT-116 colon, 77.8%. The growth in the assay on HCC-2998 colon is 120%; with KM12 colon it was 85.1%.
Take `COc1cc(-c2nccc3[nH]c(-c4ccc5cc[nH]c5c4)nc23)cc(OC)c1OC`: the growth in the assay on T-47D breast was 30.5%; with BT-549 breast, 18.4%; in the assay on MDA-MB-435 melanoma it was 5.17% (active); with SW-620 colon, -15.6% (active); in the assay with HCT-116 colon, 4.37% (active); in the assay with HCC-2998 colon, -19.2% (active). Moreover, in the assay with KM12 colon, the growth was 3.62% (active).
With `OCCn1cc(-c2nc(-c3c[nH]c4ncccc34)cs2)c2cc(F)ccc21`, the growth in the assay on T-47D breast is 35.2%; in the assay with BT-549 breast, 68.7%; in the assay with MDA-MB-435 melanoma, 5.03% (active); in the assay on SW-620 colon, 57.9%; in the assay on HCT-116 colon, 62.4%; with HCC-2998 colon it was 65.3%. In the assay on KM12 colon, the growth was 28.4%.
Consider `COC(=O)c1c2c(c(C)[n+]([O-])c1C)C(=O)C(NCc1cccc(OC)c1)=CC2=O`, for which the growth in the assay on T-47D breast is 11.5%; with BT-549 breast, 57.5%; with MDA-MB-435 melanoma it was -70.6% (active); in the assay on SW-620 colon, 7.85% (active); in the assay with HCT-116 colon, 1.61% (active); in the assay with HCC-2998 colon, 22.3%. Moreover, in the assay on KM12 colon, the growth is 22%.
Turning to `C=CCN=c1sc2c(n1NC(=O)c1cc3ccc1CCc1ccc(cc1)CC3)C(=O)c1ccccc1C2=O`, the growth in the assay on T-47D breast is -3.21% (active); with BT-549 breast, -99.1% (active); in the assay on MDA-MB-435 melanoma, -93.5% (active); in the assay on SW-620 colon, -59.7% (active); in the assay with HCT-116 colon, -32.4% (active); with HCC-2998 colon it was -33.5% (active). The growth in the assay with KM12 colon was 6.04% (active).
For the molecule `Cc1cc(N2CCN(CCNc3ccnc4cc(Cl)ccc34)CC2)nc(N2CCOCC2)n1`, the growth in the assay with T-47D breast is 55.9%; in the assay with BT-549 breast, 74.2%; in the assay with MDA-MB-435 melanoma, 80.1%; in the assay with SW-620 colon, 79.4%; in the assay on HCT-116 colon, 38.5%; in the assay on HCC-2998 colon, 37.4%. The growth with KM12 colon was 76.6%.
Turning to `N=C(N)c1ccc(-c2ccc(-c3ccc(Cl)c(Cl)c3)s2)nc1`, the growth with T-47D breast was 56.2%; with BT-549 breast it was 87.5%; in the assay on MDA-MB-435 melanoma it was 10.8%; with SW-620 colon it was -56.6% (active); in the assay on HCT-116 colon it was -50.8% (active); in the assay with HCC-2998 colon it was -61.9% (active). The growth with KM12 colon was -74.6% (active).
Consider `CCCn1cc2c(=O)nc3sc(Cc4ccccc4)c(C)n3c2n1`, for which the growth was 84.8% in the assay on T-47D breast; 106% in the assay on BT-549 breast; 106% with MDA-MB-435 melanoma; 101% in the assay with SW-620 colon; 102% with HCT-116 colon; 104% with HCC-2998 colon. For the same molecule, in the assay with KM12 colon, the growth was 94.4%.
Regarding `CCn1cc(C(=O)O)c(=O)c2cc(F)c(N3CCN(CC(=O)Nc4ccc(S(=O)(=O)Nc5nccc(C)n5)cc4)C(C)C3)c(F)c21` (stereo not given), the growth in the assay with T-47D breast is 98.9%; in the assay with BT-549 breast, 132%; in the assay with MDA-MB-435 melanoma it was 103%; with SW-620 colon, 96.6%; in the assay on HCT-116 colon, 104%; in the assay on HCC-2998 colon, 115%. Further, the growth in the assay on KM12 colon is 100%.
